We go through 2 molecules from PubChem BioAssay (NCATS).

A short description of experiment [1]: qHTS assay for cell viability of HEK293 cells (AID 743288). Also: nearly all actives have a fitted effect of over 50% in size. To be noted: ATP luminescence (CellTiter-Glo), 18 h; max response: hits give low values. The method, boiled down:
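Total intracellular ATP, measured with a luciferase-coupled reagent, indicates the number of viable HEK293 cells. Exposure to test chemicals lasts 18 h at 37 C in 1,536-well format at 2,000 cells/well.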

The nature of experiment [2]: qHTS assay for cell viability of the p53RE-bla HCT-116 cell line (AID 743292). Also: nearly all actives have a fitted effect of over 55% in size. The method, boiled down:
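In this qHTS counter-screen, metabolically competent p53RE-bla HCT-116 cells were counted via their ATP content. Compounds were applied for 16 h at 37 C and luciferase-coupled luminescence was measured.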
In general terms: Quantitative high-throughput screening tests each substance at several concentrations.

Experiment [3] is described as follows: qHTS assay for small molecule activators of the human pregnane X receptor (PXR) signaling pathway (AID 720659; call rule not given here).
The target in experiment [4] is Tyrosyl-DNA phosphodiesterase 1 (Homo sapiens) (UniProt Q9NUW8). Briefly: Confirmation Assay for Inhibitors of Tyrosyl-DNA Phosphodiesterase (TDP1) (AID 489007). Also: potency is read from the fitted curve at half-maximal effect; nearly all actives have a fitted effect of over 40% in size. Particulars: recombinant human TDP1 enzymatic activity, dose-response. In a few lines:
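Recombinant E. coli-expressed Tdp1 (1 nM final) was preincubated with compounds 15 min at room temperature, then reacted 5 min with 15 nM 5'-biotin/3'-phosphotyrosine-FITC DNA substrate; cleavage read as loss of AlphaScreen signal (10 ug/ml beads, 10 min).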

Unmarked numbers belong to inactive results. Results filed as inconclusive are left out. A call without a number means that no potency is given here. Calls of active or inactive are those of the source. Unless noted, calls follow the shape of the dose curve; as a rule, active = well fitted curve in the direction sought with a large enough effect; inconclusive = small, poorly fitted or top-dose-only effect, or another doubt; inactive = no such curve, though single readings can be large; an effect the other way counts as inactive or inconclusive.

Chain of Tyrosyl-DNA phosphodiesterase 1 (Homo sapiens) (Q9NUW8 whole entry, looked up): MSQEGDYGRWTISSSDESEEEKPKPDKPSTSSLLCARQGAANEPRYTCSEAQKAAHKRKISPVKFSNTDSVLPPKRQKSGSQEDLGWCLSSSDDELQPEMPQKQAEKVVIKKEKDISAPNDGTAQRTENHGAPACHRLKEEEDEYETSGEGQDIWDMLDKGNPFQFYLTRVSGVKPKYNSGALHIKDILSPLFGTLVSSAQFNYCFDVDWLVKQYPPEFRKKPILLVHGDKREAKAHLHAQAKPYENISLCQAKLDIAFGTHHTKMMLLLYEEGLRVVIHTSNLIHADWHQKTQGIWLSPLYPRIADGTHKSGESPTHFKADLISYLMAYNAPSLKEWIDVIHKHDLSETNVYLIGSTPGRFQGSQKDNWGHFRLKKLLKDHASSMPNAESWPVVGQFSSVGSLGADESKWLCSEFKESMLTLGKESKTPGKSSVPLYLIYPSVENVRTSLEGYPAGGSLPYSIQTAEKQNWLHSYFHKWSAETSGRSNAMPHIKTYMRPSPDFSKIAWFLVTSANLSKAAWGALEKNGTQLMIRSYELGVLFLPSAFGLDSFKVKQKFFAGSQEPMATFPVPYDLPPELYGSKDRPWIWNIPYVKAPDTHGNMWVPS

Take `N[C@@H](Cc1ccccc1)C(=O)O`: the max response in experiment [1] was 2.21%. Moreover, in experiment [2], the Potency result was “inactive”. Also, the call in experiment [3] was inactive.

`O=C(O)[C@@H](O)[C@@H](O)[C@H](O)[C@H](O)CO`: the Potency in experiment [4] is 5.01 µM (active).
